Key:
[1] = biological target: T1, Serine/threonine-protein kinase D2 (Homo sapiens) (UniProt Q9BZL6); details: at 1 µM;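 also: mean value of PRKD2 inhibition, from the GSK PKIS screening panel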
T1 sequence (whole entry): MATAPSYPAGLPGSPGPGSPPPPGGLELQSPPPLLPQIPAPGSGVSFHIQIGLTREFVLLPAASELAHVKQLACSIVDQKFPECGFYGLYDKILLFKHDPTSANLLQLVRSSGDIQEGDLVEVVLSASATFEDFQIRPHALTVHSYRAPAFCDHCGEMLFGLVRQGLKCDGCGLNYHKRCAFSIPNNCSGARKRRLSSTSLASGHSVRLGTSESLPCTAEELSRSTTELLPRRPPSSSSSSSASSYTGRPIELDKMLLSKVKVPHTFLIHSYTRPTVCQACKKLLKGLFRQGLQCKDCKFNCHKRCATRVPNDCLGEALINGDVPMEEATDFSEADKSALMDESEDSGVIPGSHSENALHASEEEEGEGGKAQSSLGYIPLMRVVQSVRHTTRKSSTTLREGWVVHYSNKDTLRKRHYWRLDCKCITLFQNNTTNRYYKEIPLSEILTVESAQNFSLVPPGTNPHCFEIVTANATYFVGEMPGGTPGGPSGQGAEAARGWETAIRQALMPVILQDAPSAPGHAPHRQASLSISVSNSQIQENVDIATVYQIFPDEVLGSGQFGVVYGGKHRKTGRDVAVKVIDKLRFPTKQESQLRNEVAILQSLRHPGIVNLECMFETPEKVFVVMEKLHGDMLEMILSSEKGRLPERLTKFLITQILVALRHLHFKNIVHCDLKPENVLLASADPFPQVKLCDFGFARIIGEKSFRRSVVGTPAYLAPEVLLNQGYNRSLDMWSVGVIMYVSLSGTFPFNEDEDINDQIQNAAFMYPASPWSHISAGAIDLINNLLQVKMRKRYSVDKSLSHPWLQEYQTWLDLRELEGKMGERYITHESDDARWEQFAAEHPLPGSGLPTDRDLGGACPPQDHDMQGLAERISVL

[2] = biological target: T2, Serine/threonine-protein kinase D3 (Homo sapiens) (UniProt O94806); details: at 0.1 µM
T2 sequence (whole entry): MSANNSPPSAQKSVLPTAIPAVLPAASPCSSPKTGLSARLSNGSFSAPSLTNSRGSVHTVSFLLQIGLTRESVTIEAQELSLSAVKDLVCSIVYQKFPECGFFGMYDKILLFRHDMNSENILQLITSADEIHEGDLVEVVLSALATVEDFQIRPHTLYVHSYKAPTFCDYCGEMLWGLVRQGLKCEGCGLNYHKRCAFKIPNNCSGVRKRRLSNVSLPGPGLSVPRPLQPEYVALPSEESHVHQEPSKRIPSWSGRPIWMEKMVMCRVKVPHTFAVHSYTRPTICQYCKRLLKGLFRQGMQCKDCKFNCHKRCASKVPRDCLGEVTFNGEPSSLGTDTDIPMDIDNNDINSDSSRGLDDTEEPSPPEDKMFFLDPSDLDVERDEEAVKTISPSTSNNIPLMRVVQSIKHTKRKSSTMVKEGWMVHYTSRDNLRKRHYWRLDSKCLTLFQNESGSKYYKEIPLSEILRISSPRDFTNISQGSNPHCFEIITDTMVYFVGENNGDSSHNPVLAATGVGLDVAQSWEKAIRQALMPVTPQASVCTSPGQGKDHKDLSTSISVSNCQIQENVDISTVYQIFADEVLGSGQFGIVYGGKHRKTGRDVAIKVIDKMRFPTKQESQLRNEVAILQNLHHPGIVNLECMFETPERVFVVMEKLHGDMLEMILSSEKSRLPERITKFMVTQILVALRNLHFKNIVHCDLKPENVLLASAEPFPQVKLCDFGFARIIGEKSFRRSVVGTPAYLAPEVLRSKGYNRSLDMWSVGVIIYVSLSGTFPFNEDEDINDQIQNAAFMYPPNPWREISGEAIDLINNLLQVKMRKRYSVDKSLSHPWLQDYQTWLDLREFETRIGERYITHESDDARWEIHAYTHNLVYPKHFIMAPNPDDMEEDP

[3] = biological target: T2, Serine/threonine-protein kinase D3 (Homo sapiens); details: at 1 µM
[4] = biological target: T3, cGMP-dependent protein kinase 1 (Homo sapiens) (UniProt Q13976); details: at 0.1 µM
T3 sequence (whole entry): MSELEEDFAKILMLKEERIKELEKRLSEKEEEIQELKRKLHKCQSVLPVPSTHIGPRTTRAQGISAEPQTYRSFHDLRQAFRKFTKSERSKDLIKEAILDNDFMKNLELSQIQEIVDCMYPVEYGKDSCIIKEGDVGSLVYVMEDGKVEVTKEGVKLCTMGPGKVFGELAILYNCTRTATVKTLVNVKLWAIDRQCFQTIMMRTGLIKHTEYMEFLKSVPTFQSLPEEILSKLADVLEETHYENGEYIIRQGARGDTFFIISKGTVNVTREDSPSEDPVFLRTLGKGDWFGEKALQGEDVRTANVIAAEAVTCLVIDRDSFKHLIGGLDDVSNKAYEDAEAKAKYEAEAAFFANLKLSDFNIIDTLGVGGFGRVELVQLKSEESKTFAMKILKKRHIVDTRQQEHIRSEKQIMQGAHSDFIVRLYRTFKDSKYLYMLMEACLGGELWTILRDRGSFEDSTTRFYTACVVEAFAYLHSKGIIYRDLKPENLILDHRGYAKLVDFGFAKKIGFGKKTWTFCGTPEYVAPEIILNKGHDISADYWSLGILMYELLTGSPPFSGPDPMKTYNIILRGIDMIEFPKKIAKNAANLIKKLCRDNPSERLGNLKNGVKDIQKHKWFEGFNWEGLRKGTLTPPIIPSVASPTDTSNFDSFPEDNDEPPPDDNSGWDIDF

[5] = biological target: T3, cGMP-dependent protein kinase 1 (Homo sapiens); details: at 1 µM
[6] = biological target: T4, cGMP-dependent protein kinase 2 (Homo sapiens) (UniProt Q13237); details: at 0.1 µM
T4 sequence (whole entry): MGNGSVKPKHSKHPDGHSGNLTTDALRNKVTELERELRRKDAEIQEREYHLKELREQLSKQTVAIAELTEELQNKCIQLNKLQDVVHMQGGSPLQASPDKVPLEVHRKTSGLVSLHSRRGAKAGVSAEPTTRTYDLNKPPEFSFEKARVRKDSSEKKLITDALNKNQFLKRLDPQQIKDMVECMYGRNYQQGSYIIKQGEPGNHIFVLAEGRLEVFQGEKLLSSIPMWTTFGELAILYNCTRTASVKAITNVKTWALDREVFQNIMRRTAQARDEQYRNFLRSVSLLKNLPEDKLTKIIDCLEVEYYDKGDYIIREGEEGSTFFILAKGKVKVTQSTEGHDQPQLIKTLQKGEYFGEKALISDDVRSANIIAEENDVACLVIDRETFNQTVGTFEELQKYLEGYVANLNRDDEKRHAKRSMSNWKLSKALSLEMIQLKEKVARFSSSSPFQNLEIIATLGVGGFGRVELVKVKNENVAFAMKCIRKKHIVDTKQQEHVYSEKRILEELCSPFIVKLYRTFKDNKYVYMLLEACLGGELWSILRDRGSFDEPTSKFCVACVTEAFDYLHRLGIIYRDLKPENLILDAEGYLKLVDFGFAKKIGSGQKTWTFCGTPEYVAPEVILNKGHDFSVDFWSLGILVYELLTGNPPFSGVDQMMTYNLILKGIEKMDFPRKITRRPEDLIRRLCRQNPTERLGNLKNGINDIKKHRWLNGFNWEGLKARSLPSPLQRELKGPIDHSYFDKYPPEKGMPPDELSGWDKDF

[7] = biological target: T4, cGMP-dependent protein kinase 2 (Homo sapiens); details: at 1 µM
[8] = biological target: T5, cAMP-dependent protein kinase catalytic subunit PRKX (Homo sapiens) (UniProt P51817); details: at 0.1 µM
T5 sequence (whole entry): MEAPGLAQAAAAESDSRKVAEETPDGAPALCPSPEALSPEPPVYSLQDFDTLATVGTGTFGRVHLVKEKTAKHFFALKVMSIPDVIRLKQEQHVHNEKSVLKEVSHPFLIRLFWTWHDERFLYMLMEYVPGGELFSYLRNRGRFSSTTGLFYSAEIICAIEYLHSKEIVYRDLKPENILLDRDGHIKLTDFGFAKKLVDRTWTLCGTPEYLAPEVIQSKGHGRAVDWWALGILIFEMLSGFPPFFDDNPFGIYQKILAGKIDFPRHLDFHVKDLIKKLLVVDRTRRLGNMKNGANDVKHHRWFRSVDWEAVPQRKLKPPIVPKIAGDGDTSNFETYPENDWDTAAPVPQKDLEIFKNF

[9] = biological target: T5, cAMP-dependent protein kinase catalytic subunit PRKX (Homo sapiens); details: at 1 µM
[10] = biological target: Rho-associated protein kinase 1 (Homo sapiens) (UniProt Q13464); details: at 0.1 µM
Chain of Rho-associated protein kinase 1 (Homo sapiens) (Q13464 2-1354 limits assumed): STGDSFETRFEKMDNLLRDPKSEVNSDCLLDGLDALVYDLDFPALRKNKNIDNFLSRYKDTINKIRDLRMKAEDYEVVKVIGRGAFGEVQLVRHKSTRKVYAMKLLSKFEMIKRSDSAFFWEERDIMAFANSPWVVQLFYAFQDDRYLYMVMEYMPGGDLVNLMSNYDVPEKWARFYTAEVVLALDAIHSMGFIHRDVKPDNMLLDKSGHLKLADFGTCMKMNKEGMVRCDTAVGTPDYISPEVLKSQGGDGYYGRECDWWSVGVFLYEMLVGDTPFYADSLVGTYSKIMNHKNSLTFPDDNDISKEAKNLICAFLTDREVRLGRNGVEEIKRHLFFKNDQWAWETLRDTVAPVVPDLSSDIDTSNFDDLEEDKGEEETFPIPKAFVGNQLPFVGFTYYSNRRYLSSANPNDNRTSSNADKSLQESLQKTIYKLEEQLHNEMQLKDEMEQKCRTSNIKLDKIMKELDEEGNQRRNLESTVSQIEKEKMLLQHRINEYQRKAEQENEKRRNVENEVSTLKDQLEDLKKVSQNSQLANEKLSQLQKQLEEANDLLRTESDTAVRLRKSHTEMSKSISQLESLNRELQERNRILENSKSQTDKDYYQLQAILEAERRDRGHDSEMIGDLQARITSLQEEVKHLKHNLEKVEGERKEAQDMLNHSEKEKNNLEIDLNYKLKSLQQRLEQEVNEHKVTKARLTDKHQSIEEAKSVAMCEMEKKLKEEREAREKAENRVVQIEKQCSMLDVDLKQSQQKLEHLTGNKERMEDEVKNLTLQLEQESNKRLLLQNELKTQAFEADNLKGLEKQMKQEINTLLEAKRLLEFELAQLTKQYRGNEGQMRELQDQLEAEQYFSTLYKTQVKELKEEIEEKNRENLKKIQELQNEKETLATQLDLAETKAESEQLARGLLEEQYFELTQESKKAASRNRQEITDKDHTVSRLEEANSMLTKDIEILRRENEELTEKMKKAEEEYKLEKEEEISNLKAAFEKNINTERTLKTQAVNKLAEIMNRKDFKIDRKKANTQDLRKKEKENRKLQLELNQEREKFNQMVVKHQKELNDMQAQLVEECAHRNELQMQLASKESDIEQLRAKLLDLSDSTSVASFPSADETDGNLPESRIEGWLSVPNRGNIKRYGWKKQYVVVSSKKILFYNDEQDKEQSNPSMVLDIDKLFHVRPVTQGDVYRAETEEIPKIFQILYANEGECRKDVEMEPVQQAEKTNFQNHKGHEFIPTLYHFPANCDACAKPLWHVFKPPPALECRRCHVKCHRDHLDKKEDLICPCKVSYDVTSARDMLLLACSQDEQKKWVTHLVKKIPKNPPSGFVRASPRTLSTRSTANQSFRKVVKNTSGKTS

[11] = biological target: Rho-associated protein kinase 1 (Homo sapiens) (UniProt Q13464); details: at 1 µM
[12] = biological target: Rho-associated protein kinase 2 (Homo sapiens) (UniProt O75116); details: at 0.1 µM
Chain of Rho-associated protein kinase 2 (Homo sapiens) (O75116 whole entry, looked up): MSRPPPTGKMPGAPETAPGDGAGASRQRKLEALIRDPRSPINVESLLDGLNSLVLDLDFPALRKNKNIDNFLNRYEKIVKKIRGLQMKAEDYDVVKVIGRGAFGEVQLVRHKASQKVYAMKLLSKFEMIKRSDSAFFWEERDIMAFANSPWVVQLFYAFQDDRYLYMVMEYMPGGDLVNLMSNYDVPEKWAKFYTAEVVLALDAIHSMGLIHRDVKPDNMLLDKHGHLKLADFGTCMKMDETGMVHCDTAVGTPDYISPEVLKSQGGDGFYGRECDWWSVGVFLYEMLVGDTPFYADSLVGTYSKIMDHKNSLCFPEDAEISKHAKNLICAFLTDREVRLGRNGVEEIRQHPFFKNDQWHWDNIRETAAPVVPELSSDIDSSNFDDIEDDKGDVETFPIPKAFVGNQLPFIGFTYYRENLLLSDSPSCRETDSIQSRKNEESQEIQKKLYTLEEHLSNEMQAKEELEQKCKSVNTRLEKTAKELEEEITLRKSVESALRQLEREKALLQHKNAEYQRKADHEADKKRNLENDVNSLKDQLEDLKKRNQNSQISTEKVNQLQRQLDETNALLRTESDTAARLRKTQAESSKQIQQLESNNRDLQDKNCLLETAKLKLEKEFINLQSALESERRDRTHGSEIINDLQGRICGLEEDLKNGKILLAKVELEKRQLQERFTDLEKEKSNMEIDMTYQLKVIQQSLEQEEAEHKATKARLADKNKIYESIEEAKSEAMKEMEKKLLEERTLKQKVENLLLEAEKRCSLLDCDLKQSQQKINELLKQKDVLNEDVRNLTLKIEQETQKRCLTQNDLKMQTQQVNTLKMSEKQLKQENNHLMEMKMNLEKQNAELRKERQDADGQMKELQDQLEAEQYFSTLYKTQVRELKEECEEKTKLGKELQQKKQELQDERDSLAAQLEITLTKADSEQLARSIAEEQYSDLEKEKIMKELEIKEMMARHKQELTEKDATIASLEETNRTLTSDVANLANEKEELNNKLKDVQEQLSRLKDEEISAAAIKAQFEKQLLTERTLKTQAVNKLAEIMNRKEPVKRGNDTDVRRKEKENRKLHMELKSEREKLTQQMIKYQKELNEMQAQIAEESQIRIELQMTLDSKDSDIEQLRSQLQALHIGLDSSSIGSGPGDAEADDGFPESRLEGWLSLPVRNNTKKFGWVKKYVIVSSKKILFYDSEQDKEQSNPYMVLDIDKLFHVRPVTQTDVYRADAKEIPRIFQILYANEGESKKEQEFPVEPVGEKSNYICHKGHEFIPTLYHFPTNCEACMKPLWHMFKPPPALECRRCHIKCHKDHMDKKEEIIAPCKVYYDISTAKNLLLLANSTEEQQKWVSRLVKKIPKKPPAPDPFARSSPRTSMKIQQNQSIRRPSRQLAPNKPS

[13] = biological target: Rho-associated protein kinase 2 (Homo sapiens) (UniProt O75116); details: at 1 µM
[14] = biological target: Ribosomal protein S6 kinase alpha-1 (Homo sapiens) (UniProt Q15418); details: at 0.1 µM
Chain of Ribosomal protein S6 kinase alpha-1 (Homo sapiens) (Q15418 whole entry): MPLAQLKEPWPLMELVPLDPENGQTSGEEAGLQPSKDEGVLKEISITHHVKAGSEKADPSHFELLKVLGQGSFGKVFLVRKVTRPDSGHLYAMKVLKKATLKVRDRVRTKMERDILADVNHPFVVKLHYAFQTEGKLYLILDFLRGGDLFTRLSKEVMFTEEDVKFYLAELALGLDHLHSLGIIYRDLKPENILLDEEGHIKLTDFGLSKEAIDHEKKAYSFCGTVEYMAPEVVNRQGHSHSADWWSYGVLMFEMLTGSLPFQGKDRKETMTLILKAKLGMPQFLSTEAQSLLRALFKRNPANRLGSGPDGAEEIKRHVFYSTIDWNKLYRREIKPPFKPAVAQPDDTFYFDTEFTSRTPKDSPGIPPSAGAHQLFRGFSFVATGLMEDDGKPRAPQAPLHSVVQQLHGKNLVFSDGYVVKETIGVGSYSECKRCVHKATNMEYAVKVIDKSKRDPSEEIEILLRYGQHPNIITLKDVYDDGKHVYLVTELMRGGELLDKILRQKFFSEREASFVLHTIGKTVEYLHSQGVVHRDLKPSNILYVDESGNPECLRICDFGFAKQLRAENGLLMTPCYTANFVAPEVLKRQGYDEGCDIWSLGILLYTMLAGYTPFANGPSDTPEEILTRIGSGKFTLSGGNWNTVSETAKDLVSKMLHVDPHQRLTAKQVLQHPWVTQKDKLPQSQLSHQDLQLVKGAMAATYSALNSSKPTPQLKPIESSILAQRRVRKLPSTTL

[15] = biological target: Ribosomal protein S6 kinase alpha-1 (Homo sapiens) (UniProt Q15418); details: at 1 µM
[16] = biological target: Ribosomal protein S6 kinase alpha-3 (Homo sapiens) (UniProt P51812); details: at 0.1 µM
Chain of Ribosomal protein S6 kinase alpha-3 (Homo sapiens) (P51812 whole entry): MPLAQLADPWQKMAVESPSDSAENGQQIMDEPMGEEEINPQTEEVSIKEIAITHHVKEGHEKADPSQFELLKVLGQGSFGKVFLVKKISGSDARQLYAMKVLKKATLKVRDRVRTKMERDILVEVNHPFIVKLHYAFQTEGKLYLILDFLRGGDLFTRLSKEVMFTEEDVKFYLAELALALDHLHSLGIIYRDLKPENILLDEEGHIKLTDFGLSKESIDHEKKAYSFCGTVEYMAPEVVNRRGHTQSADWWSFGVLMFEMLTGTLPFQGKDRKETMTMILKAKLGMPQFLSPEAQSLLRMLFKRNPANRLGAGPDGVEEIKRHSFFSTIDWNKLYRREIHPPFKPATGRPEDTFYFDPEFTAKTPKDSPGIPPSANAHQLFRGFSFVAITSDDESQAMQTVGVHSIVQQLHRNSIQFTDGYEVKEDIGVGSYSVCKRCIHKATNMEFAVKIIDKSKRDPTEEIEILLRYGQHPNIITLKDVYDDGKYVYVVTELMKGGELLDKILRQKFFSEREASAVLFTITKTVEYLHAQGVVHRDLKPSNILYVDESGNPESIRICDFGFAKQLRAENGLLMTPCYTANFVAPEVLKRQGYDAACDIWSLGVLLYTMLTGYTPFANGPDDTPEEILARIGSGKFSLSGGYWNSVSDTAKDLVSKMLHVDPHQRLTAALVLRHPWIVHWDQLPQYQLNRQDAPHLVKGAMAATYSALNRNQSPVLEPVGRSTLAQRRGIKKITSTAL

[17] = biological target: Ribosomal protein S6 kinase alpha-3 (Homo sapiens) (UniProt P51812); details: at 1 µM
[18] = biological target: Ribosomal protein S6 kinase alpha-2 (Homo sapiens) (UniProt Q15349); details: at 0.1 µM
Chain of Ribosomal protein S6 kinase alpha-2 (Homo sapiens) (Q15349 whole entry): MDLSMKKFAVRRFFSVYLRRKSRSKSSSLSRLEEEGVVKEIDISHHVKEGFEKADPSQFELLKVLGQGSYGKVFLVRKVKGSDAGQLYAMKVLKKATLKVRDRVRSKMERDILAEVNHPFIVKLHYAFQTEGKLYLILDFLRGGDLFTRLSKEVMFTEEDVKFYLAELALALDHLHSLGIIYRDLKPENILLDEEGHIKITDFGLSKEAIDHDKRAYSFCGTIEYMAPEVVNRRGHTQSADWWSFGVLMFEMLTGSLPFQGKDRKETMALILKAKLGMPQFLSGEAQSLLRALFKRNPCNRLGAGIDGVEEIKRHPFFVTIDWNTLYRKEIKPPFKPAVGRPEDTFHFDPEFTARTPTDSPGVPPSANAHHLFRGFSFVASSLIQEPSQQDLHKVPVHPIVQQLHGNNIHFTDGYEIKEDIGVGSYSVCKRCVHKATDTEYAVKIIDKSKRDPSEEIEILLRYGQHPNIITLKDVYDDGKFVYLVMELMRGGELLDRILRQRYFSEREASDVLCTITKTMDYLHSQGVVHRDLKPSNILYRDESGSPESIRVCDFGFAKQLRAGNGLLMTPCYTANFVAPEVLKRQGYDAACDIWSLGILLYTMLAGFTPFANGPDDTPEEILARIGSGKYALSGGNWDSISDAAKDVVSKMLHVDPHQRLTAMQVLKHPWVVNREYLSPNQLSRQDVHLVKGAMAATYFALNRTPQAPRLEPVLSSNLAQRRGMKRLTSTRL

[19] = biological target: Ribosomal protein S6 kinase alpha-2 (Homo sapiens) (UniProt Q15349); details: at 1 µM
[20] = biological target: Ribosomal protein S6 kinase alpha-6 (Homo sapiens) (UniProt Q9UK32); details: at 0.1 µM;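 also: reported value is the mean inhibition of RSK4, from the GSK PKIS kinase inhibitor screen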

| Compound | inhibition [1] | inhibition [2] | inhibition [3] | inhibition [4] | inhibition [5] | inhibition [6] | inhibition [7] | inhibition [8] | inhibition [9] | inhibition [10] | inhibition [11] | inhibition [12] | inhibition [13] | inhibition [14] | inhibition [15] | inhibition [16] | inhibition [17] | inhibition [18] | inhibition [19] | inhibition [20] |
| --- | --- | --- | --- | --- | --- | --- | --- | --- | --- | --- | --- | --- | --- | --- | --- | --- | --- | --- | --- | --- |
| Clc1ccc(CNc2nccc(-c3cnn4ncccc34)n2)cc1 | 5.34% | 0.83% | 3.93% | 2.07% | 6.09% | -0.17% | 3.68% | 0.56% | 1.41% | 0.21% | 1.31% | 2.04% | 2.71% | 1.41% | 1.24% | 0.05% | 0.52% | 0.62% | 0.33% | 2.62% |
| CN1CCN(CCCNc2nc3ccc(Oc4ccc(NC(=O)Nc5cc(C(F)(F)F)ccc5F)cc4)cc3[nH]2)CC1 | -0.73% | -2.59% | -1.97% | 3.15% | 3.23% | 3.62% | 2.7% | 2.54% | 1.08% | 1.94% | 3.23% | 0.43% | 0.51% | 1.08% | -1.68% | 1.52% | -0.48% | 0.97% | 2.27% | 1.31% |
| O=C(Nc1n[nH]c2nc(-c3ccco3)ccc12)C1CC1 | 1.79% | 0.02% | 1.55% | 2.2% | 4.23% | 0.68% | 3.61% | 2.71% | 3.87% | 1.29% | 3.74% | 1.89% | 3% | 0.92% | 0.86% | -0.05% | 0.78% | 0.54% | 1.46% | 0.59% |
| COC(=O)Nc1nc2ccc(Sc3ccc(NC(=O)Nc4cc(C(F)(F)F)ccc4F)cc3)cc2[nH]1 | 0.52% | 1.06% | 0.51% | 0.91% | 1.52% | -0.08% | 0.57% | 0.23% | -1.11% | -0.63% | -0.72% | 0.53% | -0.19% | -0.4% | 0.24% | -0.27% | -1.87% | 47.7% | 2.97% | 48.6% |

— ChEMBL document CHEMBL1961873, “Compounds: GSK PKIS; Assays: Nanosyn kinase panel” (2012)
